Reference: PubChem BioAssay AID588856 (National Center for Advancing Translational Sciences (NCATS), 2011)
Hit rate of the full screen: of about 410,000 compounds, about 3,100 (0.76%) were called active. A call without a number means that no potency is given here. Calls come from the whole dose curve; as a rule, active = well fitted cell-killing curve with a large enough effect; inactive = no such curve, though single readings can be large or run the other way. The full list was thinned out, with actives kept by preference.

assay: qHTS for Inhibitors of TGF-b: Cytotox Counterscreen; settings: HepG2 CAGA-GFP viability, ATP luminescence, 18 h; series mostly up to 46.1 µM
Outline: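 CellTiter-Glo luminescence gave cytotoxicity after 18 hours at 37 degrees C. The cells were HepG2 CAGA-GFP in 1% FBS DMEM, stimulated with 500 pg/mL TGF-beta after compound addition. %Activity was normalised to no-cell wells (complete cell-killing) and DMSO (no toxicity), and curves were fitted and classified.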
Potency is the fitted concentration of half-maximal effect.

| Structure (SMILES) | Potency |
| --- | --- |
| Cc1ccc(/C=N/NC(=O)COc2ccccc2-c2ccccc2)cc1 | 10 µM (active) |
| CN(N=O)c1ccc(C=C2c3ccccc3-c3ccccc32)cc1 | inactive |
| Oc1c(Cl)cc(Cl)c(Cl)c1Cc1c(O)c(Cl)cc(Cl)c1Cl | 10 µM (active) |
| CCCN1CCC(=O)N(C(CSc2ccc(OC)cc2)Cc2ccccc2)CC1 (centres undefined) | inactive |
| CCCC(=O)Nc1cc2nn(-c3ccccc3)nc2cc1C | inactive |
| COc1ccc(Cn2ccc3nc(C)c(C(=O)Nc4ccc(C)c(F)c4)cc3c2=O)cc1 | inactive |
| O=S1(=O)CCC(NC(=S)SCc2ccccc2Br)C1 (centres undefined) | inactive |
| O=C(COc1ccc(-c2ccccc2)cc1)NN=C1CCCC1 | inactive |
| Cc1onc(-c2ccc(F)cc2F)c1C(=O)Nc1cccc(C(F)(F)F)c1 | inactive |
| COc1ccc(NC(=O)CCCN2C(=O)CCn3nc(-c4cn(C)c5ccccc45)cc32)cc1OC | inactive |
| O=C(CCS(=O)(=O)c1ccccc1)N(Cc1cccnc1)c1nc2c(F)cccc2s1 | 7.94 µM (active) |
| COc1ccc(/C=C/c2ccccn2)cc1OC | inactive |
| CC1CCCN(Cc2c(O)ccc3c(=O)c(Oc4ccc(C(C)(C)C)cc4)c(C(F)(F)F)oc23)C1 (centres undefined) | inactive |
| Cc1cccc(Cn2c(SCc3ccc(C(=O)N4CCC(C)CC4)cc3)nc3ccncc32)c1 | 12.6 µM (active) |
| COc1ccc(NC(=O)CSc2nccn2C2CCCC2)cc1OC | inactive |
| CN(C)c1ccc(/C=C/c2c3ccccc3nc3ccccc23)cc1 | inactive |
| CCOc1ccccc1N(CC)C(=O)c1cc2ccc3cccnc3c2[nH]1 | 12.6 µM (active) |
| Cc1ccc(C)c(CNC(=O)c2cc3ccccn3n2)c1 | inactive |
| CCOc1ccc2nc(N3CCC(C(=O)Nc4cc(C)ccc4C)CC3)sc2c1 | inactive |
| Cc1ccccc1CN1CCC(CNC(=O)c2cc3ccc4cccnc4c3[nH]2)CC1 | 12.6 µM (active) |
| COC(=O)CC1Oc2ccccc2-n2cc(-c3ccccc3)nc21 (centres undefined) | inactive |
| COc1ccc(C(CCN(Cc2ccc(OC)c(OC)c2)C(=O)CCl)c2ccccc2)cc1 (centres undefined) | 11.2 µM (active) |
| OC(c1ccc(Cl)cc1)c1ncc(-c2ccc(Cl)cc2)[nH]1 (centres undefined) | 11.2 µM (active) |
| CC(Nc1nc(C(F)(F)F)nc2ccccc12)c1cccs1 (centres undefined) | 22.4 µM (active) |
| SCc1nc2ccc(Cl)cc2[nH]1 | inactive |

| Structure (SMILES) | Potency |
| --- | --- |
| O=c1[nH]c2cc(Br)ccc2n2cccc12 | inactive |
| Cc1ccc(SCC(CC(C)C)N2CCN(CCc3ccccc3)CCC2=O)cc1 (centres undefined) | inactive |
| Cc1csc[n+]1CCC1CCCCC1 | inactive |
| Cc1ccc(N(Cc2cc(=O)[nH]c3ccccc23)C(=O)CCl)cc1 | 17.8 µM (active) |
| COc1cc(OC)c(/C=C/c2ccnc3ccccc23)c(OC)c1 | inactive |
| COc1ccc(CNC(=O)c2cc3c(=O)[nH]c4ccc(C)cc4c3s2)c(OC)c1 | inactive |
| Cc1cccc(CN2Cc3cccc4c3[C@H](C=CC4)CC2=S)c1 | inactive |
| COc1ccc(CN2C(CC(=O)Nc3cccnc3)c3ccc(C(F)(F)F)cc3S2(=O)=O)cc1 (centres undefined) | inactive |
| CCOC(=O)c1c(C)[nH]c(CCC(=O)NCCCN2CCN(c3cc(C)ccc3C)CC2)c1C | inactive |
| CCC1CCCCN1Cc1c(O)ccc2c(=O)c(Oc3ccccc3Cl)c(C(F)(F)F)oc12 (centres undefined) | inactive |
| COc1ccc(-c2nnc(SC(=O)N3c4ccccc4Sc4ccccc43)o2)cc1 | 11.2 µM (active) |
| CN(C)c1ccc(/C=C/c2sc3ccccc3[n+]2CCCCBr)cc1 | inactive |
| CCOc1ccc2nc(N(CCCN(C)C)C(=O)c3ccc(C(=O)c4ccccc4)cc3)sc2c1 | 15.8 µM (active) |
| CCN(CC)c1ccc(/C=C/c2c(C)cnc3ccc(C)cc23)cc1 | inactive |
| CCCS(=O)(=O)c1ncc(Cl)c(C(=O)Nc2scc(-c3ccccc3)c2C(=O)OCC)n1 | 11.2 µM (active) |
| O=C(COC(=O)c1ccccc1OCCOc1ccccc1)Nc1cccc(Br)c1 | inactive |
| CCOC(=O)Nc1ccc(S(=O)(=O)N(C)C(C)C)cc1 | inactive |
| CCc1ccc(CNC(=O)C2CCN(c3nnc(C)c4c(C)n(-c5ccc(C)cc5)nc34)CC2)cc1 | inactive |
| O=C(Nc1ccc(-c2nc3cc(NC(=O)c4ccccc4Cl)ccc3o2)cc1)c1ccccc1Cl | inactive |
| CCn1c(=O)c(=O)[nH]c2c(=O)oc3ccc(S(=O)(=O)Nc4ccc(OC)cc4)cc3c21 | inactive |
| CC1=C(C(=O)N2CCN(c3cccc(C(F)(F)F)c3)CC2)C2(CCCCC2)OC1=O | inactive |
| CCc1ccc(CNC(=O)c2cc3cc4ccc(OC)cc4nc3o2)cc1 | inactive |
| CN1CCN(c2oc(-c3ccc(COc4ccc(Cl)cc4)o3)nc2C#N)CC1 | inactive |
| CCCN(CCC)CCNC(=O)Cn1cnc2sc(C)c(S(=O)(=O)N3CCC(C)CC3)c2c1=O | inactive |
| CCOc1ccc(C(O)Cn2c(=N)n(CCN3CCCCC3)c3ccccc32)cc1 (centres undefined) | inactive |

| Structure (SMILES) | Potency |
| --- | --- |
| COc1ccc(/C=C/C(=O)c2cc(Br)ccc(=O)c2O)cc1 | inactive |
| CN(C(=N)N)c1ccc(/C=C2\C=Cc3ccccc32)cc1 | inactive |
| Cc1cccnc1C(NC(=O)C1CCN(Cc2ccc(Cl)c(Cl)c2)CC1)c1ccc(Cl)cc1 (centres undefined) | inactive |
| O=C(NC1=CC(=O)c2ccccc2C1=O)c1ccccc1 | 15.8 µM (active) |
| N#C/C(=C\c1ccccc1F)c1nc2ccccc2c(=O)[nH]1 | inactive |
| NNC(=O)c1cnn(-c2ccccc2)c1C(F)(F)F | inactive |
| O=C(Nc1ccc2c(c1)OCCO2)C(c1ccc(F)cc1)N1CCCCC1 (centres undefined) | inactive |
| Cc1cc2oc3ccc(NCCC4CCCN4C)cc3c(=O)c2cc1C (centres undefined) | 10 µM (active) |
| CCCN(C(=O)Cn1ncc2c([nH]c3ccc(C)cc32)c1=O)c1ccccc1C | inactive |
| CCOc1ccccc1NC(=O)CCn1cnnn1 | inactive |
| CC(=O)c1ccc[n+](C(C)CCC(C)[n+]2cccc(C(C)=O)c2)c1 (centres undefined) | inactive |
| CCOCCCNC(=S)Nc1ccc2nc(N3CCN(CC)CC3)cc(C)c2c1 | inactive |
| O=C(NCc1nnnn1-c1ccc(Cl)cc1)c1ccc([N+](=O)[O-])o1 | inactive |
| O=C(Cc1ccc(Br)cc1)NCCN1CCOCC1 | inactive |
| C=CCNC(=S)N1CCN(CCN=Cc2c(C)[nH]n(-c3ccc([N+](=O)[O-])cc3)c2=O)CC1 | inactive |
| COc1ccc(C2CC(c3cccc(OC)c3)=NN2c2ccc(S(N)(=O)=O)cc2)cc1 (centres undefined) | inactive |
| O=c1[nH]c(CCl)nc2cc(-c3ccc(Cl)cc3)sc12 | 4.47 µM (active) |
| Cc1cc(C)c(NC(=O)Cn2c(SCC(=O)NCc3ccccc3)nc3ccccc32)c(C)c1 | inactive |
| CCc1ccc(NS(=O)(=O)c2ccc3[nH]cc(C(=O)NCCc4cccc(C)c4)c(=O)c3c2)cc1 | inactive |
| CCOC(=O)c1cnc2sccn2c1=O | inactive |
| CCN1CCN(c2ccc(/C=C/c3ccnc4ccccc34)cc2)CC1 | inactive |
| O=C(C[n+]1ccncc1)c1ccc2c(c1)CCCC2 | inactive |
| CCc1cccc(NC(=O)c2cc(-c3ccccc3)n[nH]2)c1 | inactive |
| O=C(NCc1ccccc1)C1CCN(S(=O)(=O)c2ccc3[nH]c(=O)ccc3c2)CC1 | inactive |
| Cc1oc(-c2ccccc2F)nc1CN1CCC(C(=O)NCCc2ccc(Cl)cc2)CC1 | inactive |

| Structure (SMILES) | Potency |
| --- | --- |
| CCOC(=O)c1cnc2nc(SCc3ccccc3Cl)[nH]n2c1=O | 2.82 µM (active) |
| O=C(CCSc1ccccc1)N1CCN(c2ccccc2F)CC1 | inactive |
| COc1cc(/C=C/C(=O)OCC(=O)Nc2cccc(Oc3ccccc3)c2)ccc1O | inactive |
| CCOc1ccc(N(CC)C(=O)C2CCN(S(=O)(=O)c3cccc4nonc34)CC2)cc1 | inactive |
| CCCn1c(NCc2ccccc2F)nc2ccccc21 | inactive |
| CN(C)CCCN(C(=O)c1ccc(S(=O)(=O)N2CCCCCC2)cc1)c1nc2ccc(Br)cc2s1 | 22.4 µM (active) |
| CCOc1cccc2cc(-c3cn4c(n3)sc3cc(C)ccc34)c(=O)oc12 | inactive |
| COc1ccc(C(=O)NCC(=O)N/N=C/c2ccc([N+](=O)[O-])s2)cc1OC | 11.2 µM (active) |
| Cc1cc(C)cc(OC(C)C(=O)Nc2nc3c(s2)CCCC3)c1 (centres undefined) | inactive |
| Cc1ccc2c(c1)N(C(=O)Nc1ccc(Br)cc1F)CCO2 | inactive |
| CCOc1ccccc1NC(=O)CN1CCCN(Cc2cccc(Cl)c2)S1(=O)=O | inactive |
| Cc1nc2c(c(C)nn2-c2ccccc2)c(C)c1CCC(=O)NCCc1ccc(Cl)cc1 | inactive |
| COC(=O)c1ccc(NC(=O)c2cc(S(=O)(=O)N3CCC(C)CC3)cn2C)cc1 | inactive |
| CC(C)(CNC(=O)Cc1ccc(Cl)cc1Cl)N1CCOCC1 | inactive |
| CCOc1ccc(N(Cc2ccccc2)C(=O)c2nc(S(C)(=O)=O)ncc2Cl)cc1 | 3.55 µM (active) |
| Cc1ccc(OCC(=O)Nc2ccc(NC(=O)c3cccs3)cc2)c(C)c1 | 1.12 µM (active) |
| CCn1cc(CN2CCC(C(=O)Nc3cccc(-c4cccc(Cl)c4)c3)CC2)c(C)n1 | 12.6 µM (active) |
| Cc1ccccc1-c1nc2cc(NC(=O)c3cccc(OCCC(C)C)c3)ccc2o1 | inactive |
| C[N+]1(CC(=O)c2cccs2)CCOCC1 | inactive |
| Cc1ccccc1CN1CCC(CNC(=O)c2c(C)oc3ncnc(N4CCCCC4)c23)CC1 | inactive |
| CNS(=O)(=O)c1ccc(NC(=O)Nc2ccc3c(c2)OCO3)cc1 | inactive |
| Cc1ccc(C(=O)N2CCc3cc(CNC(=O)c4ccc(Br)cc4)ccc32)cc1 | inactive |
| Cc1cccc(-n2c(SCC(N)=O)nc3c(oc4ccccc43)c2=O)c1 | inactive |
| O=C(CSc1ccccc1)Nc1cc(Cl)ccc1Oc1ccccc1 | inactive |
